DPM-DC inhibit = S. pneumoniae DPM-DC inhibitors, primary screen, biochemical, PK/LDH-coupled NADH fluorescence; diphosphomevalonate decarboxylase (Streptococcus pneumoniae D39); purified DPM-DC; calls only at 10 µM; actives 0.49% (n = 65,000);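 active means the 320 compounds with the highest percent inhibition in the single-dose primary screen, excluding strongly autofluorescent ones, cut at about 32% in these data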;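 further: kinetic rate of NADH fluorescence loss reporting ADP formed by the decarboxylase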
Spn PMK inh = S. pneumoniae PMK inhibitors, primary screen, biochemical, mevalonate pathway, pilot trial included; actives 0.49% (n = 65,000); phosphomevalonate kinase (Streptococcus pneumoniae D39); purified PMK, PK/LDH-coupled NADH absorbance 340 nm; inhibition, % at 10 µM;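 active means top-ranked compounds by inhibition in the single 10 µM screen, taking a fixed number of the strongest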;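 further: 0% = full reaction with DMSO carrier and 100% = background rate without enzyme reaction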
Spn MK inh = S. pneumoniae MK inhibitors, primary screen, biochemical, PK/LDH-coupled NADH absorbance. mevalonate kinase [Streptococcus pneumoniae D39]. purified MK, PK/LDH-coupled NADH absorbance 340 nm. inhibition, % at 10 µM. actives 0.48% (n = 65,000). AID 555, 2006;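 active means ranked among the strongest by inhibition in the single 10 µM screen, a fixed top-ranked set picked for dose follow-up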
NADH enzymes = inhibitors of PK/LDH coupling enzymes, profiling panel, artefact control, biochemical, MLSMR library; coupled PK/LDH NADH assays, four targets; IC50, µM (doses to about 10 µM), inactives show at the highest dose inhibition; actives 0.02% (n = 65,000); AID 774, 2007;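 active means single-dose screening hits from any of four coupled enzyme assays that gave an IC50 when retested across doses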;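 further: the DPM-DC format reads NADH fluorescence rather than 340 nm absorbance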
Abs 340nm = compound light absorbance at 340 nm, profiling panel, artefact control, biochemical, MLSMR library, data from PS, PMK, MK assays | compound absorbance at 340 nm, fold over control | fold change at 10 µM | 65,000 tested, under 10 active | AID 708, 2007;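 active means at 10 µM dose, initial 340 nm absorbance at least 2 fold that of control wells; inactive means change under 2 fold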;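 further: initial absorbance extrapolated from kinetic A340 decline of NADH oxidation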
Fluor 339 460 = intrinsic fluorescence of library compounds, ex339/em460 – biochemical, MLSMR library, data from DPM-DC assay, artefact control, profiling panel; fluorescence fold increase at 10 µM; compound autofluorescence, ex339/em460 nm, NADH buffer; hits give high values; 1 = no-compound wells, NADH background; actives 5.5% (n = 65,000); AID 709, 2007;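 active means at 10 µM, mean starting fluorescence two-fold or more over control wells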;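 further: signal is the first read of a kinetic run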
An asterisk follows results filed as active; i = inactive; / = not tested or not shown; + = active, no number; ! = not active in a repeat. In the library only some 6.8% were active in any assay of this set; here they are far more common.

SMILES	DPM-DC inhibit	Spn PMK inh	Spn MK inh	NADH enzymes	Abs 340nm	Fluor 339 460
COc1nc(-c2ccccc2)ccc1-c1noc(-c2cccnc2)n1	/	15.0	9.0	12.0%	1.06	3.55*
CCN(c1ccccc1)S(=O)(=O)c1ccc2[nH]cc(C(=O)N3CCOCC3)c(=O)c2c1	/	22.0	0.0	11.0%	1.13	2.11*
N#Cc1c(C(F)(F)F)cc(-c2ccco2)nc1SCc1ccccn1	/	0.0	4.0	2.0%	1.04	2.09*
COc1ccc2c(c1)c(C(=O)CNc1nc(C)cs1)c(C)n2C	i	27.0*	0.0	9.0%	1.07	1.2
CC1=C(C(=O)N2CCOCC2)C(c2ccccc2F)C2=C(CCCC2=O)N1 (centres undefined)	/	7.0	6.0	4.0%	1.06	2.94*
O=C(NCc1ccccn1)C1COc2ccccc2O1 (centres undefined)	i	7.0	4.0	4.0%	1.01	1.11
Cc1ccc2cc(COC(=O)c3ccncc3)c(=O)[nH]c2c1	i	4.0	7.0	11.0%	1.08	1.17
O=S(=O)(Nc1cccc2cccnc12)c1ccc(S(=O)(=O)N2CCCC2)cc1	i	11.0	0.0	4.0%	1.01	1.07
CCOC(=O)c1cnc2sc3c(n2c1=O)CCCC3	/	15.0	3.0	9.0%	1.1	5.04*
COc1ccc(OC)c(NS(=O)(=O)c2ccc3c(c2)CCC(=O)N3)c1	i	14.0	0.0	5.0%	1	1.14
O=C(Nc1ccccn1)NC1CCS(=O)(=O)C1 (centres undefined)	i	0.0	10.0	3.0%	1.01	1.11
O=C(COC(=O)c1cc(-c2cccs2)nc2ccccc12)NCc1ccco1	/	15.0	2.0	9.0%	1.04	4.94*
COC(=O)C1=C(C)NC2=C(C(=O)CC(C)(C)C2)C1c1cccc(C)n1 (centres undefined)	/	0.0	0.0	0.0%	1.13	3.68*
COc1ccc(S(=O)(=O)Nc2ccccc2C(=O)NCc2ccco2)cc1	/	9.0	6.0	8.0%	1.02	3.64*
CCc1cc(C(=O)Cc2nc3ccccc3[nH]2)c(O)cc1O	i	12.0	10.0	16.0%	1.18	2.29*
CCN(CC)S(=O)(=O)c1ccc(NC2c3ccccc3C(=O)N2Cc2ccc3c(c2)OCO3)cc1 (centres undefined)	i	0.0	6.0	2.0%	1.03	1.07
CCn1nc(NC(=O)c2ccncc2)c2cc3ccccc3nc21	i	0.0	8.0	3.0%	1.04	1.19
COC(=O)c1sc2ccccc2c1C(=O)OC	i	14.0	1.0	5.0%	1	1.17
COc1ccc(OC)c(-n2c(N)c(C(=O)NCC3CCCO3)c3nc4ccccc4nc32)c1 (centres undefined)	/	0.0	0.0	0.0%	1.07	2.1*
CCCCOc1ccc(/C(O)=C2/C(=O)C(=O)N(CCCOC)C2c2ccncc2)cc1C (centres undefined)	i	10.0	9.0	6.0%	1.15	1.05
O=C1CCCC2=C1C(c1cccs1)n1nc(SCc3ccccc3F)nc1N2 (centres undefined)	i	0.0	4.0	2.0%	1.03	2.16*
COc1ccc2c(c1OC)C(=O)N1C(C(=O)O)Cc3c([nH]c4ccccc34)C21 (centres undefined)	i	4.0	1.0	4.0%	1.02	2.17*
CCOc1cc(C)nc(N2CCC(C(=O)Nc3ccccc3OCC)CC2)n1	i	13.0	0.0	5.0%	1	1.1
CCOC(=O)c1nn(-c2ccc3c(c2)OCO3)cc1O	/	15.0	0.0	8.0%	1.07	2.11*
Cc1cccc(N2CCN(C(=O)C3CCCN(S(=O)(=O)c4c(C)noc4C)C3)CC2)c1C (centres undefined)	i	6.0	1.0	1.0%	0.98	1.05
SMILES	DPM-DC inhibit	Spn PMK inh	Spn MK inh	NADH enzymes	Abs 340nm	Fluor 339 460
Cc1cc(-c2nc3ncccc3o2)ccc1NC(=O)CC(C)C	/	2.0	4.0	3.0%	1.1	2.2*
COc1ccc(-c2nc3cc(NC(=O)Cc4ccc(OC)c(OC)c4)ccc3o2)cc1	/	15.0	0.0	5.0%	0.98	2.59*
COc1ccc2oc(=N)c(C(=O)Nc3ccccc3)cc2c1	i	11.0	7.0	7.0%	0.98	1.21
CC1(C)Cc2c(sc3c2c(=N)n(Cc2ccco2)c(=O)n3CC(=O)Nc2ccccc2)CO1	i	4.0	0.0	1.0%	1.04	1.17
O=C(Nc1ccc2c(c1)CCC2)c1cnn2c1NC(c1ccco1)CC2C(F)(F)F (centres undefined)	i	0.0	2.0	1.0%	1.1	1.09
CCOc1ccc(-c2nc(C#N)c(N3CCN(CC)CC3)o2)cc1	/	8.0	1.0	5.0%	1.05	2.37*
CCc1n[nH]c2c1C(=O)CC(C)(C)C2	i	0.0	9.0	2.0%	1.01	1.05
CC(C)OCCCNc1ncc2c(n1)CC(c1ccc(N(C)C)cc1)CC2=O (centres undefined)	i	10.0	12.0	7.0%	0.99	1.11
CCOC(=O)c1[nH]c2ccc(OCC)cc2c1NC(=O)CN1CCN(c2ccccn2)CC1	/	15.0	1.0	8.0%	1.07	3.93*
CNC(=O)c1ccc(-c2sc3nc(N4CCOCC4)c4c(c3c2N)CCCC4)o1	/	9.0	12.0	11.0%	1.15	2.2*
COc1ccc2c(c1)c(=O)oc1cc(OCC(=O)NC3CC3)ccc12	/	4.0	7.0	6.0%	1.1	3.72*
COCC(=O)Nc1nc2n(n1)C(c1ccc(OC)cc1)CC(c1ccc(OC)cc1)N2 (centres undefined)	i	0.0	6.0	4.0%	1.04	1.96
CC(=O)CC1OC(=O)C(Br)=C1NCc1ccccc1 (centres undefined)	i	14.0	0.0	5.0%	1	1.1
CNC(=O)c1cc2ccc(OC)cc2oc1=O	/	4.0	10.0	7.0%	1.21	3.57*
COC(=O)c1cc2oc(C)cc2n1CC(=O)Nc1ccc(OC)c(OC)c1OC	i	8.0	7.0	6.0%	1.03	1.13
CCN(CC)CCCN(Cc1cc2cc(OC)ccc2[nH]c1=O)C(=O)Nc1ccccc1	i	16.0	2.0	7.0%	0.99	1.8
CC1(C)CC(=O)C2=C(C1)NC(=O)CC2c1cccc(F)c1 (centres undefined)	i	12.0	0.0	4.0%	0.99	1.17
Cc1ccc(N)c(C(=O)CCCCC(=O)O)c1	i	0.0	3.0	1.0%	1.01	1.09
COc1nc(Oc2ccc(=O)[nH]n2)nc(N2CCOCC2)n1	i	6.0	0.0	2.0%	1.06	1.12
CCOC(=O)c1[nH]c2ccc(OC)cc2c1NC(=O)CCN1CCC(C)CC1	/	1.0	0.0	1.0%	1.01	2.46*
Cc1ccc(CNC(=O)c2ccccc2NS(C)(=O)=O)cc1	/	7.0	13.0	10.0%	1.03	3.96*
CCc1ccc2[nH]c(=O)c(CN(Cc3ccc(OC)cc3)Cc3nnnn3CCOC)cc2c1	i	0.0	9.0	6.0%	1.06	1.35

Source: PubChem (SRMLSC)
